The text below walks through data of PubChem BioAssay AID652126 (The Scripps Research Institute Molecular Screening Center, 2013).

Structures are written as SMILES. About 3,700 (1%) of roughly 370,000 compounds were called active. The entries come from a sample that favours actives as a whole. A number with no mark means an inactive call.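 How the source made its calls: active means activation above the mean over all tested compounds plus 3 SD (cut at about 0.9% in these data); inactive means the rest.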

This assay has as its system Nuclear hormone receptor DAF-12 (Strongyloides stercoralis). The assay can be described thus: S. stercoralis DAF-12 nuclear receptor activators, primary screen, cell-based, luminescence, HEK293, GRIP1 co-expression, lit1-tk-luc (AID 652126).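 Further: 0% = DMSO-only wells and 100% = 3 µM delta7-dafachronic acid wells.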 Conditions: HEK293 ssDAF-12/GRIP1 lit1-tk-luc reporter, at 6.8 µM, hits give high values.
With `CCNc1nc2[nH]c(=O)c3c(c2s1)OC(N)=C(C#N)C3c1cccs1` (stereo not given), the activation was -0.98%.

For `COc1c(O)ccc2c1-c1c3c(cc4c1C(C2)N(C)CC4)OCO3` (stereo not given), the activation was -0.77%. Consider `Clc1ccc2nc3c(c(-c4ccccc4)c2c1)CNCC3`, for which the activation is -0.92%.

Regarding `Cc1cc(C)c2c(c1)NP(=S)(c1ccccc1)N2` (stereo not given), the activation is -0.09%. As for `CN(C)c1nc(N(C)C)nc(N(C#N)CCCl)n1`, the figure is -1.19%; as for `O=C(CSC1c2ccccc2-c2ccccc21)N/N=C/c1ccccc1`, -0.76%; as for `N#CC1=C(N)Oc2c(c(=O)oc3ccccc23)C1c1ccccc1OC(=O)c1cccs1` (stereo not given), 1.09% (active). Next, `COc1ccc(C2C=C(C)Oc3c2c(=O)oc2ccccc32)cc1OC` (stereo not given): -0.69%. As for `COc1ccc(CNCCc2ccc3c(c2)OCO3)c(OC)c1OC`, the figure is -0.57%; as for `CO[C@H]([C@H](C)/C=C/N(C)C=O)[C@@H](C)C(=O)CC[C@H](C)[C@H](O)[C@H](C)[C@H]1OC(=O)/C=C/C(C)=C/[C@H](O)[C@H](OC)C[C@@H]2C=CC[C@@H](C[C@H](OC)[C@@]3(CO3)[C@@H](OC)C[C@@H](OC)[C@@H]1C)O2`, -0.84%. Consider `Cc1ccccc1CCC[C@@H](CC1CCCCC1)CN(C)C(=O)Oc1ccccc1`, for which the activation is -1.05%. With `CCOP(=S)(OCC)C(O)CCCCCn1c(=O)c(F)cn(C2CCCO2)c1=O` (stereo not given), the activation is 1.73% (active). As for `c1cncc(CNCCc2c[nH]c3ccccc23)c1`, the figure is -0.72%; as for `CN(C)S(=O)(=O)c1cc(C(=O)N2CCC(C(=O)O)(c3ccccc3)CC2)ccc1Cl`, -1.1%.

As to `COc1ccc2c(c1)NP(=S)(c1ccccc1)N2` (stereo not given), the activation is 1.75% (active). For the compound `Cc1ccc(OC(=O)N(C)C[C@@H]2OCc3cnnn3CCCC(=O)N([C@H](C)CO)C[C@@H]2C)cc1`, the activation is -0.97%. Next, `COc1ccc(CNCCc2c[nH]c3ccccc23)cc1OC`: 1.6% (active). For `O=c1c2ccccc2nc(/C=C/c2ccc(F)cc2)n1-c1ccccc1O`, the activation is -0.65%.

Take `C[C@]12CCC3C(CC[C@H]4[C@H](O)[C@H](O)CC[C@]34C)C1CC[C@@H]2O` (stereo not given in full): the activation is -0.82%. As for `COP(=O)(Sc1ccccc1)C(Cc1ccccc1)NC(=O)OCc1ccccc1` (stereo not given), the activation is -1.15%.
